RECQ1 inh-1: RECQ1 (human) helicase inhibition; 240,000 tested, 0.54% active; AID 2549; RECQ1 DNA unwinding, red fluorescence kinetic read; Potency, µM (doses to about 57.3 µM), usual class: inhibitors; P46063; note: nearly all actives have a fitted effect of over 30% in size
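50 nM RECQ1T1 preincubated 15 min with compound in Tris pH 8.0 buffer with MgCl2, DTT, Tween-20 and 2.5 ug/ml poly(dI-dC); started with 200 nM TAMRA/BHQ-2 forked duplex and 2 mM ATP. Unwinding read as fluorescence (525/598 nm), two reads 2 h apart.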
L3MBTL1 inh: blocks human L3MBTL1; Q9Y468; AlphaScreen L3MBTL1–H3K9me1 peptide binding; Potency, µM (highest dose often 57.1 µM), actives largely listed as inhibitors; 230,000 tested, 0.66% active; AID 485360; note: nearly all actives have a fitted effect of over 60% in size
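Read-out is AlphaScreen signal from streptavidin donor and nickel chelate acceptor beads (10 ug/mL final each) bridging L3MBTL1 (50 nM) and biotinylated K9-monomethylated H3(1-15) peptide (75 nM), after 30 min compound exposure at room temperature.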
APEX1 inh: inhibitors of human APE1 endonuclease; Potency, µM (doses to about 65.8 µM), hits mostly inhibitors; recombinant APE1, TAMRA/BHQ-2 abasic DNA cleavage fluorescence; 350,000 tested, 0.35% active; note: nearly all actives have a fitted effect of over 55% in size
Target sequence (P27695 whole entry, looked up): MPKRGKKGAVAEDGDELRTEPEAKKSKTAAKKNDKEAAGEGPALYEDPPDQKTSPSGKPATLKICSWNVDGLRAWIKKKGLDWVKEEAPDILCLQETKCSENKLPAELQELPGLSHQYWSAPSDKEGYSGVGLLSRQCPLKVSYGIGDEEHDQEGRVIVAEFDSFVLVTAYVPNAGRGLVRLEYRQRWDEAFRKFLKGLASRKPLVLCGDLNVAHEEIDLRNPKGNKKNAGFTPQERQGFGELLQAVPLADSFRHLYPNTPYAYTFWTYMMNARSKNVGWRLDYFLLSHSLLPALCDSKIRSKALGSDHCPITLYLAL
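Compound pre-exposure to 0.75 nM APE1, 15 min at ambient temperature. Reaction initiated with 50 nM TAMRA/BHQ-2 THF substrate, read immediately in kinetic mode, 525 nm excitation, 598 nm emission.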
BLM helicase inh: blocks DNA unwinding by human BLM helicase | recombinant BLM DNA unwinding, fluorescence dequenching | P54132 | 350,000 tested, 0.2% active | Potency, µM (highest dose often 56.1 µM), most hits filed as inhibitors | AID 2528; note: nearly all actives have a fitted effect of over 35% in size
WRN inhibitor: inhibitors of human WRN helicase. WRN helicase unwinding, fluorescent forked duplex, kinetic. Potency, µM (series often up to 114 µM), usual class: inhibitors. 360,000 tested, 0.46% active. AID 651768; note: nearly all actives have a fitted effect of over 55% in size
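Primary qHTS, 1536-well format. 20 nM WRN + compound, 15 min RT; start with 100 nM forked fluorophore/quencher duplex, 2 mM ATP (final); kinetic read ex 525/em 598 nm.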
RECQ1 inh conf: confirmation of human RECQ1 helicase inhibitors. shares compounds with RECQ1 inh-1. RECQ1 helicase DNA unwinding, fluorescence. Potency, µM (doses to about 229 µM), actives largely listed as inhibitors. 610 tested, 28% active; note: nearly all actives have a fitted effect of over 45% in size
ADP FP counter: counter-screen for RECQ1 inhibitors: ADP displacement | 530 tested, 27% active | Potency, µM (titrated, usually from 228 µM), most hits filed as inhibitors | shares compounds with RECQ1 inh-1 | ADP fluorescence polarization displacement counterscreen; note: nearly all actives have a fitted effect of over 45% in size
RECQ1 inh-2: RECQ1 helicase inhibition confirmed, round 2. AID 504841. recombinant RECQ1 DNA unwinding, red fluorescence. Potency, µM (highest dose often 119 µM), hits mostly inhibitors. shares compounds with RECQ1 inh-1. 1,100 tested, 15% active; note: nearly all actives have a fitted effect of over 50% in size
Hits are given with their value; - = inactive; ? = inconclusive; . = no result shown; [ ] = another dose, or the depositor's remark. Sampled rows, rich in hits. Any-hit rate of the full collection: about 0.92%. Calls come from the whole dose curve; as a rule, active = well fitted curve in the direction sought with a large enough effect; inconclusive = small, poorly fitted or top-dose-only effect, or another doubt; inactive = no such curve, though single readings can be large; an effect the other way counts as inactive or inconclusive.

SMILES	RECQ1 inh-1	L3MBTL1 inh	APEX1 inh	BLM helicase inh	WRN inhibitor	RECQ1 inh-2	others
Cc1ccc(-c2nc3ncccc3o2)cc1NC(=O)c1ccc(-c2ccc(Cl)cc2)o1	.	.	.	-	.	.
COc1ccc(NC(=O)N2CCCC3(CCN(C(=O)c4c(C)noc4C)CC3)C2)cc1	-	.	-	-	.	.
Cc1cc(C)cc(OC(C)C(=O)Nc2nonc2-c2ccc(Br)cc2)c1 (stereo unspecified)	.	.	.	-	.	.
Cc1nnc(SCC(=O)N2N=C(c3ccc(Cl)cc3)CC2c2ccco2)[nH]c1=O (stereo unspecified)	31.6µM	.	-	-	?	-
O=C(O[C@@H]1Cc2c(O)cc(O)cc2OC1c1ccc(O)c(O)c1)c1cc(O)c(O)c(O)c1 (stereo partly specified)	0.71µM	.	0.32µM	-	.	.	RECQ1 inh conf=2.8µM;ADP FP counter=?
COCCCN(C(=O)c1cc2c(s1)CCC2)c1c(N)n(Cc2ccccc2)c(=O)[nH]c1=O	14µM	?	?	?	?	?	RECQ1 inh conf=40µM;ADP FP counter=?
CN(C)S(=O)(=O)c1ccc(C(=O)OCc2nnc(-c3ccccc3)o2)cc1	-	-	-	-	-	.
CCc1ccc2ncc(S(=O)(=O)c3ccc(Cl)cc3)c(N3CCN(CC)CC3)c2c1	.	.	.	-	.	.
COc1cc(C(=O)Nc2nc3ccc(S(=O)(=O)N4CCOCC4)cc3s2)cc(OC)c1OC	?	-	-	-	50µM	32µM
CCOc1cc(NC(=O)c2cnccn2)c(OCC)cc1NC(=O)c1cccc(F)c1	-	-	-	-	.	.	RECQ1 inh conf=-;ADP FP counter=?
Cc1ccc(NC(=O)CSCC#N)cc1Cl	28µM	-	-	-	-	-
COc1ccc(CNC(=O)CC(c2ccc(OC)c(OC)c2)N2Cc3ccccc3C2=O)cc1 (stereo unspecified)	.	.	.	-	.	.
CC(=O)n1cc([C@H]2C=C(C(=O)Nc3ccccc3)O[C@@H](OCc3ccc(CO)cc3)C2)c2ccccc21	0.35µM	-	-	-	-	.	RECQ1 inh conf=-;ADP FP counter=-
Cc1ccc(S(=O)(=O)/N=C2/NC(=O)/C(=C\c3ccco3)S2)cc1	?	-	-	-	-	-
CCOc1ccccc1NC(=O)c1c(NC(=O)COc2ccccc2)sc2c1CCCCC2	.	.	.	-	.	.
CCCC[C@@H](C=O)NC(=O)[C@H](CC(C)C)NC(=O)[C@H](CC(C)C)NC(C)=O	-	.	-	-	.	.
COc1cccc([C@@H]2Nc3ccc(C(=O)O)cc3[C@@H]3C=CC[C@@H]32)c1OC	.	.	.	-	.	.
Cc1cc(NC(=O)CSc2ncnc3sccc23)no1	-	-	-	-	-	.
CC[C@H](C)[C@H](NC(=O)[C@H](Cc1ccc(O)cc1)NC(=O)[C@H](Cc1cnc[nH]1)NC(=O)[C@H](CCCNC(=N)N)NC(=O)[C@H](CC(C)C)NC(=O)[C@H](C)NC(=O)[C@H](CO)NC(=O)[C@H](Cc1ccc(O)cc1)NC(=O)[C@H](Cc1ccc(O)cc1)NC(=O)[C@H](CCCNC(=N)N)NC(=O)[C@H](C)NC(=O)[C@H](CC(C)C)NC(=O)[C@H](CC(=O)O)NC(=O)[C@H](CCC(=O)O)NC(=O)[C@H](C)NC(=O)[C@@H]1CCCN1C(=O)[C@H](C)NC(=O)[C@H](CC(=O)O)NC(=O)[C@H](CCC(=O)O)NC(=O)CNC(=O)[C@@H]1CCCN1C(=O)[C@H](CC(N)=O)NC(=O)[C@H](CC(=O)O)NC(=O)[C@@H]1CCCN1C(=O)[C@H](CCCCN)NC(=O)[C@H](CO)NC(=O)[C@@H]1CCCN1C(=O)[C@@H](N)Cc1ccc(O)cc1)C(=O)N[C@@H](CC(N)=O)C(=O)N[C@@H](CC(C)C)C(=O)N[C@@H](CC(C)C)C(=O)N[C@H](C(=O)N[C@@H](CCCNC(=N)N)C(=O)N1CCC[C@H]1C(=O)N[C@@H](CCCNC(=N)N)C(=O)N[C@@H](Cc1ccc(O)cc1)C(N)=O)[C@@H](C)O	-	.	-	-	.	.
Cc1ccc(-n2nc(-c3ccco3)cc2C(=O)O)cc1	20µM	.	?	-	45µM	?
Cc1cc(OCc2nnc(SC(C)C(=O)O)n2Cc2ccccc2)ccc1Cl (stereo unspecified)	-	-	-	-	-	.	RECQ1 inh conf=-;ADP FP counter=-
CCc1nn(CC(=O)NCCCOC)c(=O)c2cc3ccccc3n12	.	.	.	-	.	.
COc1ccc(NC(=O)Nc2ccc(OCc3ccccc3)cc2)cn1	.	.	-	-	-	.
Cc1ccc(C[C@H](C(=O)O)N2C(=O)c3ccc(C(=O)O)cc3C2=O)c(C)c1	-	-	?	-	.	.
Cc1nc2c(c(=O)n1Cc1ccccc1Cl)c1nc3ccccc3nc1n2Cc1ccco1	-	.	-	-	.	.
SMILES	RECQ1 inh-1	L3MBTL1 inh	APEX1 inh	BLM helicase inh	WRN inhibitor	RECQ1 inh-2	others
CCC(=O)Oc1ccc2c(c1)CC[C@@H]1[C@@H]2CC[C@]2(C)[C@@H](OC(=O)CC)CC[C@@H]12	.	.	-	.	.	.
COc1ccc(-c2cc(C(=O)O)no2)cc1	?	-	-	-	-	-
CCCOC(=O)c1cccc(NC(=O)CSc2nnc3cc(C)c4ccccc4n23)c1	.	.	.	-	.	.
OC[C@H]1O[C@@H](O[C@@H]2OC=C[C@H]3[C@H](O)[C@@H]4O[C@]4(CO)[C@@H]23)[C@H](O)[C@@H](O)[C@@H]1O	-	.	-	-	.	.
CCOC(=O)CSc1nnc(-c2cc(OC)c(OC)c(OC)c2)o1	-	-	-	-	-	.
CCOc1ccc(/C=C(\C(=O)O)c2ccc(S(=O)(=O)N3CCOCC3)s2)cc1OC	-	-	-	-	-	.	RECQ1 inh conf=-;ADP FP counter=?
Cc1cccc(N2CCN(C(=O)c3ccccc3NC(=O)C3CC=CCC3C(=O)O)CC2)c1 (stereo unspecified)	-	.	-	-	-	.	RECQ1 inh conf=-;ADP FP counter=-
CCN1/C(=C/c2ccc3cccc(C)c3[n+]2CC)Sc2ccccc21	-	-	-	?	?	.
O=C(NC1CC(=O)N(c2ccc(F)cc2)C1)C1CC1 (stereo unspecified)	.	.	.	-	.	.
O=C(/C=C/c1ccco1)N1CCc2ccccc21	-	-	-	-	-	.
c1ccc(Cn2nnc3c(N4CCCCCC4)ncnc32)cc1	?	-	-	-	-	-
CC[C@@H](C)[C@H](N)C(=O)O	.	.	-	.	.	.
Cc1cc2c(=O)n(Cc3ccco3)c(SCC(=O)c3ccc(Cl)s3)nc2s1	?	-	-	-	-	-
Cc1ccc(S(=O)(=O)/N=C2/C=C(Sc3ncn[nH]3)C(=O)c3ccccc32)cc1	?	-	-	15.8µM	31.6µM	?
Cc1cccc(OCC(=O)N(Cc2cccs2)c2ccc(Cl)cc2)c1C	.	.	.	-	.	.
COC(=O)c1cc(O)cc(OC)c1Oc1cc(C)cc(O)c1C(=O)O	22µM	.	0.63µM	8.9µM	20µM	5µM
CCN(CCCNC(=O)c1ccc(Sc2ccc(F)cc2)c(NC(C)=O)c1)c1ccccc1	.	.	.	-	.	.
COc1cccc(-n2c(SCc3cc(=O)oc4cc(O)c(O)cc34)nc3ccccc3c2=O)c1	25.1µM	31.6µM	10µM	10µM	28.2µM	12.6µM
COc1ccc2[nH]c3c(C)c4ccncc4c(C)c3c2c1	22µM	-	7.9µM	-	?	7.9µM
Cc1ccc(CSC2=Nc3ccccc3C3=NC(CC(=O)NCc4ccco4)C(=O)N23)cc1 (stereo unspecified)	?	?	-	-	-	?
CCOC(=O)c1ccc(N2N=C(C)/C(=C/C=C/c3ccco3)C2=O)cc1	?	32µM	-	-	-	-
O=C(NCc1cccc2ccccc12)[C@H]1C[C@@H]1[C@H](NP(=O)(c1ccccc1)c1ccccc1)c1ccccc1	-	.	-	-	.	.
CCCCC(=O)O[C@]1(C(=O)CO)CCC2C3CCC4=CC(=O)CCC4(C)C3C(O)CC21C (stereo partly specified)	.	.	.	-	.	.
O=S(=O)(O)c1cccc2cccc(Nc3ccccc3)c12	.	.	.	.	-[11.6 µM]	.

Screens (PubChem)
